Assay results taken from PubChem BioAssay (NCI).
Several values for one entry are separate records, joined by “and”; a condition that tells them apart may be missing. Equal values may be shown once. This is part of a sample that, as a whole, favours compounds with a hit. Of some 83,000 tested, about 20% had one in any assay.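 For each line, cells grew in 96-well plates with the test compound present at a single concentration for 48 hours.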 Unmarked numbers belong to inactive results. Activity calls are given as the source filed them. How the source made its calls: active means growth percent below 10; inactive means the rest. Where a SMILES comes first, the peptide text is derived from it.

What follows are compounds tested on CAKI-1 renal (assay: NCI-60 one-dose screen, 48 h (100 = growth as untreated, 0 = no growth, -100 = all killed)). Conditions: 10 µM unless noted.

Structure (SMILES)	growth
NC(Cc1c[nH]c2ccccc12)C(=O)O (configuration not stated)	85%
CC(C)NC(=O)N/C=C(\C#N)C(N)=O	81.5%
CC(=O)OCC1OC(OC(C)=O)C(OC(C)=O)C(OC(C)=O)C1OC(C)=O (configuration not stated)	97.1% and 100%
Cc1cc(-c2ccc(N=Nc3ccc4c(S(=O)(=O)O)cc(S(=O)(=O)O)c(N)c4c3O)c(C)c2)ccc1N=Nc1ccc2c(S(=O)(=O)O)cc(S(=O)(=O)O)c(N)c2c1O	86.9%
COc1ccc(C(=O)CC(c2ccccc2)C(C#N)c2ccccc2)cc1 (configuration not stated)	74.2%
Cc1ccc(=O)[nH]n1	103% and 97.7%
O=C1C=C(Nc2ccccc2)c2ccccc2C1=O	55.9% and 98.1%
CN1CNC(=O)NC1	98.5% and 106%
COc1cc(C(O)C2C(=O)OCC2C2(c3ccc4c(c3)OCO4)SCCCS2)cc(OC)c1OC (configuration not stated)	93.8%
O=C(O)/C=C\C(=O)Nc1cccc2ccccc12	89.4% and 98.7%
NN1CCOC(c2ccccc2)C1 (configuration not stated)	109%
c1ccc(-c2nc3ccccc3s2)cc1	79.7%
NC(Cc1ccccc1)C(=O)NC(Cc1ccccc1)C(=O)O (stereo not drawn) (H-Phe-Phe-OH; configuration not given here)	106% and 97.1%
COc1ccc2cc1Oc1ccc(cc1)C[C@H]1c3cc(c(OC)cc3CCN1C)Oc1c(OC)c(OC)cc3c1[C@H](C2)N(C)CC3	68.9%
Oc1ccc(Cc2ccccc2Cl)c(O)c1	91%
CN(C)c1ccc(/C=C\C(=O)c2ccccc2)cc1	86.9% and 93.8%
c1ccc2c(c1)OC1OC2Oc2ccccc21	113%
NC1CCC(C(=O)O)CC1 (configuration not stated)	96.7% and 90.7%
CC1(C)COC(=S)N1	95.7%

Structure (SMILES)	growth
C/C(=C\c1ccccc1)c1ccccn1	102%
CCN(CCNS(C)(=O)=O)c1ccc(N)c(C)c1	39.4% and 73.2%
O=CN1CCCCC1	96.9%
CCCCOC(=O)/C=C\C(=O)NC(N)=O	-58% (active)
CC[C@H](CC[C@@H](C)[C@H]1CC[C@H]2[C@@H]3CC=C4C[C@@H](O)CC[C@]4(C)[C@H]3CC[C@]12C)C(C)C	93.2% and 90%
N#CC(C#N)N=Nc1ccc(Cl)cc1	4.49% (active)
O=C1OC(C(O)C(O)CO)C(O)=C1O (configuration not stated)	104% and 102%
CCCCCCCCCCCCCCCCC(C(=O)O)C(O)(CC(=O)O)C(=O)O (configuration not stated)	103% and 74.9%
CC(C)C(C)(C)c1ccc(O)cc1	96.4%
OCC1OC(O)C(O)C(O)C1O (configuration not stated)	89%
O=C(/C=C/c1ccccc1)c1ccccc1	99.2%
O=c1[nH]cnc2c1ncn2C1OC(CO)C(O)C1O (configuration not stated)	113% and 95.3% and 63.4%
Nc1ccc2c(O)cc(S(=O)(=O)O)cc2c1	87.1%
CC1CCC2(C(=O)O)CCC3(C)C(=CCC4C5(C)CCC(O)C(C)(C)C5CCC43C)C2C1C (configuration not stated)	40.4% and 90.8%
CC1CCC(C(C)C)C(NNC(N)=O)C1 (configuration not stated)	98.9%
CC(=O)Nc1ccc(S(N)(=O)=O)cc1	108% and 93.2%
Cc1cc2ccccc2cn1	100% and 67.8%
C#CCOC(=O)Nc1ccccc1	98%
